Structures are written as SMILES. The panel holds about 83,000 compounds, 20% with a hit somewhere; the sample as a whole holds those more often.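 Single-dose data. Exposure time 48 hours. Values below 10 considered active.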 Calls of active or inactive are those of the source.

This experiment deals with RPMI-8226 leukemia. As to the kind of experiment: NCI-60 one-dose screen, 48 h (100 = growth as untreated, 0 = no growth, -100 = all killed). The settings on record: 10 µM unless noted. The procedure: Growth inhibition of the RPMI-8226 human tumor cell line is measured as a screen for anti-cancer activity. Cells are grown in 96 well plates and exposed to the test compound for 48 hours. Compounds are tested at a single concentration, which is 10^-5 M for most compounds. The reported endpoint is percent growth (GI% or GIPRCNT), where numbers from 0 - 100% represent growth inhibition, and numbers from -100% - 0 represent cell death. For example, a value of 40 represents 60% growth inhibition. A value of 0 means no net growth occurred over the course of the experiment. A value of -40 indicates 40% of cells at the beginning of the experiment died by the end of the experiment. A value of -100 means all cells are dead at the end of the experiment.
NCI-60 Human Tumor Cell Lines Screen was performed using the standard one-dose NCI protocol, which is described in more detail at https://dtp.cancer.gov/discovery_development/nci-60/default.htm.
Compounds with GIPRCNT values below 10 were considered active. Activity score was based on GIPRCNT using the following formula: […]
Score is 0 for GIPRCNT values of 100 or above, 50 for GIPRCNT values of 0, and 100 for GIPRCNT values of -100.
With `CC(C)=CCC/C(C)=C/C=N\N=C(/N)N[N+](=O)[O-]`, the growth was 93.6% (inactive).
The result for `CC(=O)O[C@H](C[C@H](C(C)C)N(C)C(=O)[C@@H](NC(=O)[C@H]1CCCCN1C)C(C)C)c1nc(C(=O)N[C@@H](Cc2ccccc2)C[C@H](C)C(=O)O)c(CCOCc2ccccc2)s1` reads -3.42% (active); that for `Nc1nnnc2nc[nH]c12`, -11.4% (active); that for `O=C(CN1CCN(C(=O)c2ccco2)CC1)Nc1ccc(Cl)cc1C(=O)c1ccccc1Cl`, 53.6% (inactive).
With `COc1ccc(/C=C/c2cc(OC)c(OC)c(OC)c2)cc1NC(=O)/C=C/c1ccc(F)cc1`, the growth is 51.8% (inactive).
In the case of `O=C(Nc1ccc(Br)cc1)c1cc(Br)cc(Br)c1O`, the growth is -10.1% (active).
Take `CN(C)CC(C(=O)Cc1ccccc1)c1ccccc1` (stereo not given): the growth was -4.6% (active).
As to `COC(=O)[C@@H](C)C[C@H](Cc1ccccc1)NC(=O)c1csc(CC[C@H](C(C)C)N(C)C(=O)[C@@H](NC(=O)[C@H]2CCCCN2C)C(C)C)n1`, the growth was 19.8% (inactive).
`NC1CC2CCCCC2CC1(O)c1ccccc1` (stereo not given): the growth was 93.6% (inactive).
The result for `CC[C@H](C)[C@H](NC(=O)[C@H]1CCCCN1C)C(=O)N(C)[C@H](C[C@@H](OC(C)=O)c1nc(C(=O)N[C@@H](Cc2ccccc2)C[C@H](C)C(=O)OC)cs1)C(C)C` reads 27.5% (inactive); that for `Clc1cccc(N2COOC3(OOC2)C2CC4CC(C2)CC3C4)c1`, 53.8% (inactive).
In the case of `CNC(=O)Oc1ccc(C(C)(C)C)cc1OC(=O)NC`, the growth is 95.5% (inactive).
For `CCCCCC1(CCBr)C(=O)NC(=O)NC1=O`, the growth was 97.5% (inactive).
Consider `CC1[C@H](C)OC(=O)CC(O)CC(O)CC(O)CCC(O)C(O)C[C@]2(O)CC(O)C(C(=O)O)C(CC(OC3O[C@H](C)[C@@H](O)[C@H](N)[C@@H]3O)/C=C/C=C/C=C/C=C/CC/C=C/C=C/[C@H](C)[C@H]1O)O2` (stereo not given in full), for which the growth was 106% (inactive).
For the compound `O=C(CC1(O)C(=O)N(Cc2ccccc2)c2ccc(Br)cc21)c1ccc(C(=O)NCC2CCC3(CC2)OOC2(CCCCC2)OO3)cc1` (stereo not given), the growth is -7.69% (active).
Consider `COc1ccc(C/C(C)=C(\c2ccc(OCCN3CCOCC3)cc2)c2ccc(OC(=O)Cc3ccccc3)cc2)cc1`, for which the growth was -42.4% (active).
The result for `Cc1cc(N(CCCl)CCCl)ccc1C=Nc1cccnc1` reads 78.3% (inactive).
On to `COc1ccc(Nc2ccnc3cc(Cl)ccc23)cc1CN(CCCl)CCCl`, for which the growth is -25.8% (active).
Turning to `CC(C)CCC(=O)O[C@H]1CC[C@H]2[C@@H]3CCC4=CC(=O)CC[C@]4(C)[C@H]3CC[C@]12C`, the growth was 98.6% (inactive).
For `O=C1NC(=O)C(=Cc2cn(CCCCCCn3c4ccccc4c(=O)c4ccccc43)c3ccccc23)C(=O)N1` the value was 76.2% (inactive).
The result for `CC(=O)OCc1cc[c]([Hg][Cl])o1` reads 26.4% (inactive); that for `COC(=O)[C@H](Cc1c[nH]c2ccccc12)NC(=O)[C@@H](OC)[C@@H]1Cc2cc3cc(OC4CC(OC5CC(O)C(O)C(C)O5)C(O)C(C)O4)c(C)c(O)c3c(O)c2C(=O)[C@H]1OC1CC(OC2CC(OC3CC(C)(O)C(O)C(C)O3)C(O)C(C)O2)C(O)C(C)O1` (stereo not given in full), -5.61% (active).
The result for `COC(=O)[C@@H](C)C[C@H](Cc1ccccc1)NC(=O)c1nc([C@@H](C[C@H](C(C)C)N(C)C(=O)[C@@H](NC(=O)[C@H]2CCCCN2C)C(C)C)OC(C)=O)sc1C(C)C` reads 20.5% (inactive); that for `COc1ccc(Nc2ccc([N+](=O)[O-])cc2[N+](=O)[O-])cc1CN(CCCl)CCCl`, 0.0676% (active).
Consider `C#C[C@]1(OC(=O)CCCCCC)CC[C@H]2[C@@H]3CCC4=CC(=O)CC[C@@H]4[C@H]3CC[C@@]21C`, for which the growth is 1.02% (active).
In the case of `CC[C@H](C)[C@H](NC(=O)c1nccn1C)C(=O)N(C)[C@H](C[C@@H](OC(C)=O)c1nc(C(=O)N[C@@H](Cc2ccccc2)C[C@H](C)C(=O)OC)cs1)C(C)C`, the growth was 24.6% (inactive).
On to `COC(=O)[C@@H](C)C[C@H](Cc1ccccc1)NC(=O)c1cccc([C@@H](C[C@H](C(C)C)N(C)C(=O)[C@@H](NC(=O)[C@H]2CCCCN2C)C(C)C)OC(C)=O)n1`, for which the growth is 22.4% (inactive).
On to `CC(=O)C(c1c(O)c2ccccc2oc1=O)c1cc(=O)oc2c1ccc1ccccc12` (stereo not given), for which the growth is 94% (inactive).
As to `COc1ccc(N(CC(=O)NCCC[Te]c2ccccc2)C(=O)CNC(=O)OC(C)(C)C)cc1`, the growth was 13% (inactive).
As to `CC(CC1CCCCC1)NCc1ccccc1` (stereo not given), the growth is 106% (inactive).
`CC1=C2[C@@H](CC1)[C@]1(C)O[C@@](C(C)C)(C[C@H]1O)[C@H]2OC(=O)C1CC1c1ccccc1` (stereo not given in full): the growth is 58.2% (inactive).
For `CC[C@H](C)[C@@H]([C@@H](CC(=O)N1CCC[C@H]1[C@H](OC)[C@@H](C)C(=O)N[C@H](C)[C@@H](O)c1ccccc1)OC)N(C)C(=O)[C@@H](NC(=O)[C@@H](NC)C(C)C)C(C)C` the value was 26.5% (inactive).
`c1ccc(COc2ccc3[nH]cc(CCN(Cc4ccccc4)Cc4ccccc4)c3c2)cc1`: the growth is 74.9% (inactive).
The result for `O=C1C2C(C(=O)[N]1[Hg][c]1ccccc1)C1(Cl)C(Cl)=C(Cl)C2(Cl)C1(Cl)Cl` (stereo not given) reads -40.8% (active).
With `COc1ccc(C(O)(C(=O)O)c2ccc(OC)cc2)cc1`, the growth was 78.2% (inactive).
On to `CN[C@]1(c2ccccc2Cl)CCCC[C@H]1NCCCN1CCN(C)CC1`, for which the growth is 97.3% (inactive).
Consider `CCOc1ccccc1C(=O)OCC(Cl)(Cl)Cl`, for which the growth is 107% (inactive).
For `CC1=C(O)[C@@](C)(CCCCC[C@H](C)CCCCc2ccc(O)cc2)OOC1=O` the value was 85% (inactive); for `CNC(=O)Oc1ccc2c(c1)OCO2`, 115% (inactive); for `CCN(CC)c1ccc2c(c1)OC(N)=C(C#N)C2c1cc(OC)c2c(c1)OCO2` (stereo not given), 26.6% (inactive).

Source of the values: PubChem BioAssay (NCI).
